# Measured values as given in the supplement of paper PMC4166925.
# ± gives the standard deviation of the averaged measurements. Over roughly 33,000 sequences, “E-score (dimensionless, -0.5 to 0.5)” has its median near -0.049; the highest 2% begin near 0.37. Only a selection was taken, and the highest values are over-represented in it overall.
# Tested on: T1, PmTbr T-box DNA-binding domain (GST fusion)
# T1 sequence: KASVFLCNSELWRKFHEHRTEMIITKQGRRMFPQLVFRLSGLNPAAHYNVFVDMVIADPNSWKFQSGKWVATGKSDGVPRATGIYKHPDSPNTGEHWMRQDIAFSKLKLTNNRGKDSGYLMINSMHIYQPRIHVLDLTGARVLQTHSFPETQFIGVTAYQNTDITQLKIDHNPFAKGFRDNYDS
# Experiment: PBM E-score of 8-mer (E-score (dimensionless, -0.5 to 0.5)); Tbr is Tbrain of the sea star Patiria miniata (Pm) or the sea urchin Strongylocentrotus purpuratus (Sp); higher = stronger binding preference
# Settings: the construct has about 5 more residues each side
# Experimental: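 Universal protein-binding microarray (Agilent AMADID 016060, 60-bp probes with a 35-bp variable region) incubated with 200 nM GST-fused Patiria miniata Tbr T-box DNA-binding domain (residues 272-466) in PBS pH 7.5. Scored for every ungapped 8-mer (given with its reverse complement) by the Universal PBM Analysis Suite as E-score (modified Wilcoxon-Mann-Whitney enrichment, range -0.5 to 0.5; >0.45 counts as bound) and Z-score of median probe intensity. Two replicate arrays (datasets 1 and 2).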
row,Sequence,PBM E-score of 8-mer
1,CCCAGGTA,-0.102 ± 0.03
2,CTCACACA,0.41 ± 0.0079
3,CTAGCAAG,0.0488 ± 0.014
4,CCGACATC,-0.0298 ± 0.027
5,ATGGTTAC,-0.265 ± 0.029
6,CGTCTTCA,-0.00878 ± 0.0017
7,GGCATTAC,-0.165 ± 0.0079
8,CTCCACAC,0.341 ± 0.0092
9,AACTGTGG,0.00267 ± 0.0079
10,CATTCACG,0.229 ± 0.041
11,GGTTCTTA,-0.0403 ± 0.11
12,CAATATCG,0.06478 ± 0.00031
13,ACCCCAGT,-0.138 ± 0.1
14,ACCTACTG,0.0087 ± 0.021
15,AGGCGTCA,0.4194 ± 0.0035
16,CTCTAAGA,-0.271 ± 0.053
17,GGCACCCC,0.244 ± 0.03
18,AGATCGTA,0.0776 ± 0.06
19,CTCAGAGA,-0.262 ± 0.012
20,AAGTGTTA,0.467 ± 0.0064
21,CTGGGACA,-0.223 ± 0.073
22,GAACTACA,0.0281 ± 0.036
23,AATGTCAG,0.0135 ± 0.012
24,CAAGTGGG,0.211 ± 0.016
25,GATAACGC,0.246 ± 0.0034

row,Sequence,PBM E-score of 8-mer
1,CTTTCGGA,-0.0447 ± 0.021
2,AGCGCGAC,0.242 ± 0.003
3,CCGTGTCG,0.144 ± 0.045
4,GTCACACA,0.3901 ± 0.0019
5,GTGCTAGA,0.382 ± 0.0098
6,AGGTCACA,0.27 ± 0.017
7,CGTTGACA,0.405 ± 0.0049
8,AACCTGCC,-0.0169 ± 0.035
9,GCCCAACA,0.0617 ± 0.0082
10,CTTAACCC,-0.0938 ± 0.018
11,AGCTGTGA,0.404 ± 0.017
12,ATTAGGTC,-0.153 ± 0.013
13,GTGTATCA,-0.00951 ± 0.055
14,AATCTTCA,-0.068 ± 0.038
15,ATCACTTA,0.194 ± 0.042
16,ATGTGAGC,0.0849 ± 0.0062
17,TATGACAA,0.0436 ± 0.061
18,CGGTGGGA,-0.0368 ± 0.0018
19,AAACACCC,0.227 ± 0.027
20,ACCAGGTC,-0.101 ± 0.039
21,CACCCAAG,0.263 ± 0.023
22,GGCTCACA,0.0846 ± 0.0034
23,GAACACCA,0.0994 ± 0.0056
24,CTATAGAA,-0.129 ± 0.058
25,ACTCGCAT,-0.0149 ± 0.006

row,Sequence,PBM E-score of 8-mer
1,GTGATAAC,0.406 ± 0.02
2,ACACACCG,0.125 ± 0.027
3,GACCTTTA,-0.207 ± 0.088
4,TACCTCGA,-0.0364 ± 0.012
5,GAAGTTAA,0.0494 ± 0.064
6,TACTTAGA,0.0947 ± 0.0054
7,CACCTTGA,0.383 ± 0.017
8,AGTGGAAT,-0.0212 ± 0.05
9,CTTCTATC,-0.198 ± 0.025
10,ACCACTCC,0.0476 ± 0.03
11,GGCACCGA,-0.0859 ± 0.03
12,CTTGTCAC,0.405 ± 0.015
13,TGCGACAA,0.296 ± 0.013
14,AAGTGGTA,0.165 ± 0.013
15,ACAGCTCA,0.237 ± 0.0098
16,ATTGCTCG,-0.0286 ± 0.034
17,GATCGAAC,-0.0822 ± 0.031
18,ACCAACGA,0.0332 ± 0.14
19,GAACCGTC,-0.07 ± 0.048
20,CACCTCTG,0.4165 ± 0.00058
21,CACAGCGA,0.0526 ± 0.053
22,CTAGGTTC,-0.0841 ± 0.0095
23,GAGGAGAA,-0.158 ± 0.088
24,GCACCTCA,0.35 ± 0.037
25,AACAGCCT,0.145 ± 0.021

row,Sequence,PBM E-score of 8-mer
1,ATTGGCAC,0.385 ± 0.0064
2,CACCTGTA,0.391 ± 0.009
3,ATTAAGTA,-0.154 ± 0.096
4,CCAGAGCC,-0.17 ± 0.0096
5,GGAGGAGA,-0.011 ± 0.0051
6,CCGCACCA,0.187 ± 0.0087
7,AAACTATC,-0.215 ± 0.063
8,AGGCAAAT,-0.324 ± 0.053
9,ATAGCACC,0.416 ± 0.012
10,CATCTGCC,-0.176 ± 0.007
11,CAGTGACG,0.134 ± 0.011
12,ATCGCGCC,0.368 ± 0.016
13,AGGCTGAA,-0.124 ± 0.018
14,AACACCTG,0.472 ± 0.0011
15,ACGCGTTC,0.138 ± 0.014
16,CGAGTGCG,0.225 ± 0.033
17,GGTAACAA,0.198 ± 0.056
18,AAACCATC,-0.0959 ± 0.018
19,GGCTCGCA,0.136 ± 0.053
20,CTGCTAAC,0.318 ± 0.029
21,CAAGTGTC,0.38 ± 0.031
22,ATGTCACC,0.385 ± 0.015
23,AGAGGGTC,-0.202 ± 0.011
24,ACAAGTGT,0.391 ± 0.0052
25,CCCACACA,0.17 ± 0.0076

row,Sequence,PBM E-score of 8-mer
1,AGTGTCTA,0.213 ± 0.017
2,TGAGAGAA,0.0636 ± 0.079
3,CTCTAACC,-0.103 ± 0.089
4,AATGCGAT,0.024 ± 0.0098
5,CAGGTGAG,0.422 ± 0.007
6,ATGTGCTA,0.396 ± 0.0083
7,CGTGCTAC,0.185 ± 0.0064
8,ACATCGTA,-0.0767 ± 0.038
9,CCTAGCAC,0.3709 ± 0.0033
10,ATTGTCAG,0.134 ± 0.026
11,AACACCTA,0.4803 ± 0.0034
12,AACAGGTA,0.126 ± 0.015
13,AGTCACAG,0.135 ± 0.054
14,CCCCTTTC,-0.124 ± 0.061
15,CGTGTGTA,0.00111 ± 0.014
16,ATCGAACA,-0.0797 ± 0.051
17,CACCTAGA,0.324 ± 0.028
18,ACGTGCTA,0.417 ± 0.019
19,ATCACCGG,-0.319 ± 0.02
20,ACACGTCG,0.391 ± 0.018
21,AGTGCTAA,0.421 ± 0.012
22,CGGGTGTA,0.0538 ± 0.035
23,CAGTACCA,-0.0345 ± 0.056
24,ATTAGGTG,0.374 ± 0.0089
25,AGTGCTAT,0.27 ± 0.0047

row,Sequence,PBM E-score of 8-mer
1,GACAATCC,0.106 ± 0.018
2,AGTCATAT,-0.234 ± 0.069
3,AACACATT,0.389 ± 0.028
4,AAAGTGAT,0.299 ± 0.012
5,AGGGTGCG,0.356 ± 0.052
6,CACAACAG,0.161 ± 0.033
7,ACACCACT,0.254 ± 0.012
8,TACACCTA,0.371 ± 0.026
9,ATCTTAGA,-0.0793 ± 0.081
10,CAACACGC,0.229 ± 0.019
11,ATCACCCG,0.194 ± 0.02
12,ACTCAGAC,0.0474 ± 0.069
13,TGAAGCAA,-0.229 ± 0.055
14,CCAACAAC,0.0262 ± 0.0053
15,GGGTGGGA,0.237 ± 0.011
16,CGAGGTCC,-0.166 ± 0.06
17,GTACCTAC,-0.272 ± 0.061
18,GTGAGAAC,0.44 ± 0.0046
19,CCCACCCA,0.0945 ± 0.0051
20,GACCTATC,-0.0538 ± 0.05
21,CGTGACAC,0.398 ± 0.02
22,ATATGTTG,0.0196 ± 0.038
23,CGTGTCAC,0.3865 ± 0.0037
24,CAAGGTTC,0.0603 ± 0.055
25,AACCTTTA,-0.0895 ± 0.057

row,Sequence,PBM E-score of 8-mer
1,ACTGTTGA,0.123 ± 0.062
2,TCCGCACA,0.104 ± 0.058
3,AATGAGGG,-0.21 ± 0.035
4,ACGCGCAT,0.0257 ± 0.033
5,AGCGAACA,0.0494 ± 0.02
6,AAAACCTG,0.191 ± 0.063
7,TGGCACCA,0.377 ± 0.0055
8,CCTTGGGC,-0.035 ± 0.01
9,CAAGTTGA,0.116 ± 0.0034
10,GGTGTAAC,0.363 ± 0.027
11,AACACCGT,0.329 ± 0.0059
12,AAACTTGC,0.122 ± 0.029
13,GTCGACAA,0.295 ± 0.022
14,AGTGTTGG,0.3857 ± 0.0032
15,ATAAGGTC,-0.146 ± 0.021
16,AGGGTGAG,0.137 ± 0.097
17,AGCAACCT,-0.0154 ± 0.04
18,CGTATTCC,-0.23 ± 0.036
19,ACTAGTCA,0.164 ± 0.044
20,AGCCTAGC,-0.00521 ± 0.12
21,ACAACACC,0.435 ± 0.023
22,CCCAAGTA,-0.0284 ± 0.033
23,CGCACTCA,0.161 ± 0.074
24,ACACACAA,0.0649 ± 0.066
25,CCCACTCG,0.0373 ± 0.049

row,Sequence,PBM E-score of 8-mer
1,CTCACCAC,0.209 ± 0.054
2,ACGATCTG,0.189 ± 0.015
3,CGGTGCGA,0.35 ± 0.017
4,CCTCGCAA,0.118 ± 0.0037
5,AAAGGTCC,0.011 ± 0.046
6,CGCACCAA,0.251 ± 0.04
7,AGGAGGTA,-0.0739 ± 0.034
8,GGAGCATA,-0.0893 ± 0.017
9,CGTGAGAG,0.265 ± 0.0088
10,GGTGGCAA,0.3882 ± 0.0017
11,ACCCACAT,0.203 ± 0.096
12,AGTCGCAG,0.0399 ± 0.06
13,ACGCATTC,0.0134 ± 0.0026
14,ACTTCACA,0.336 ± 0.011
15,GGTGAAAC,0.0805 ± 0.054
16,ACCTTCCA,0.0703 ± 0.049
17,GAAGTCTC,0.102 ± 0.062
18,ATCTTTTG,-0.2448 ± 0.0018
19,TAATGCGA,0.0983 ± 0.054
20,AACTGATG,0.0361 ± 0.047
21,ATTGGGTC,-0.0189 ± 0.031
22,ATGCGATA,0.0765 ± 0.014
23,ACCGACAT,0.0334 ± 0.031
24,ATGGTGTG,0.383 ± 0.0049
25,CCACCTAC,0.273 ± 0.049

row,Sequence,PBM E-score of 8-mer
1,AATCTCTC,-0.0609 ± 0.011
2,ACGAACTG,0.0451 ± 0.03
3,TACTTAAA,-0.246 ± 0.057
4,CACACTTC,0.445 ± 0.005
5,AGCGCGAA,0.392 ± 0.014
6,CGTGACTC,0.0879 ± 0.021
7,AGATGGAC,-0.281 ± 0.02
8,CTCGCGAA,0.368 ± 0.0047
9,GACTTGGA,-0.167 ± 0.064
10,GCTCCACA,-0.0189 ± 0.02
11,ATCACACG,0.39 ± 0.0083
12,AAGCGATG,-0.00845 ± 0.0036
13,GCGCTAAA,0.394 ± 0.012
14,AGCCAGAG,-0.0902 ± 0.046
15,ACCCCGCC,0.119 ± 0.051
16,ATAAGGTG,0.387 ± 0.0095
17,ATAGGCAC,-0.0213 ± 0.017
18,ACACCAAG,0.35 ± 0.005
19,CGGCGAAA,-0.1403 ± 0.00085
20,AGATACTC,-0.119 ± 0.09
